High-throughput results: PubChem BioAssay, National Center for Advancing Translational Sciences (NCATS)
DT40 TDP1 CPT: qHTS for Inhibitors of human tyrosyl-DNA phosphodiesterase 1 (TDP1): qHTS in cells in presence of CPT. chicken DT40 Tdp1-/-;hTDP1 cells + 20 nM CPT, ATP luminescence, 48 h. Potency, µM (top dose mostly 46.2 µM), for inactives: at the highest dose activity change, negative = growth inhibition, most hits filed as inhibitors. hit rate 12% among 420,000. AID 686979, 2013; further: nearly all actives have a fitted effect of over 55% in size
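Chicken DT40 Tdp1-/- cells stably complemented with human TDP1 were seeded at 400 cells/well in medium containing 20 nM camptothecin, exposed to pin-transferred compounds, and grown at 37 °C for at least 48 hr. Viability was read as ATP luminescence.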
VP16 counter: VP16 counterscreen qHTS for inhibitors of ROR gamma transcriptional activity | Drosophila S2 Gal4-VP16 UAS-luciferase, luminescence, 20 h | Potency, µM (highest dose often 53.6 µM), without a hit: at the top dose activity, negative = inhibition, hits mostly inhibitors | hit rate 3.5% among 310,000 | AID 2546, 2010;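 further: Gal4-VP16 expression switched on by copper sulfate through the metallothionein promoter; nearly all actives have a fitted effect of over 50% in size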
TDP1 inh: qHTS Assay for Inhibitors of Tyrosyl-DNA Phosphodiesterase (TDP1); AID 485290, 2010; Potency, µM (doses to about 130 µM), for the others: at the top dose activity change, negative = inhibition, most hits filed as inhibitors; hit rate 0.28% among 350,000; recombinant TDP1, AlphaScreen DNA substrate cleavage; further: nearly all actives have a fitted effect of over 40% in size
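Recombinant E. coli-expressed Tdp1 (1 nM) preincubated with compound 15 min at RT, then 5'-biotin/3'-phosphotyrosine-FITC DNA substrate (15 nM) added for 5 min. AlphaScreen beads (10 ug/ml) added, 10 min RT; tyrosine-FITC cleavage read as signal loss.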
TDP1 cell noCPT: qHTS for Inhibitors of human tyrosyl-DNA phosphodiesterase 1 (TDP1): qHTS in cells in absence of CPT; DT40 Tdp1-/- hTDP1 cells, no CPT, ATP luminescence, 48 h; Potency, µM (doses to about 46.2 µM), for the others: at the highest dose activity change, negative = growth inhibition, usual class: inhibitors; hit rate 15% among 420,000; AID 686978, 2013; further: nearly all actives have a fitted effect of over 55% in size
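Luminescent ATP content (CellTiter-Glo) served as the growth readout. Knockout chicken DT40 cells expressing human TDP1 were exposed to compounds without camptothecin for a minimum 48 hr at 37 °C.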
RORg inh: qHTS for inhibitors of ROR gamma transcriptional activity | Potency, µM (highest dose often 53.6 µM), for the others: at the top dose activity change, negative = inhibition, hits mostly inhibitors | hit rate 5.4% among 310,000 | AID 2551, 2010 | Nuclear receptor ROR-gamma (Mus musculus), P51450 | Drosophila S2 Gal4-RORgamma UAS-luciferase reporter, 20 h; further: nearly all actives have a fitted effect of over 60% in size
Target sequence (P51450 whole entry, looked up, the tested form may be a part): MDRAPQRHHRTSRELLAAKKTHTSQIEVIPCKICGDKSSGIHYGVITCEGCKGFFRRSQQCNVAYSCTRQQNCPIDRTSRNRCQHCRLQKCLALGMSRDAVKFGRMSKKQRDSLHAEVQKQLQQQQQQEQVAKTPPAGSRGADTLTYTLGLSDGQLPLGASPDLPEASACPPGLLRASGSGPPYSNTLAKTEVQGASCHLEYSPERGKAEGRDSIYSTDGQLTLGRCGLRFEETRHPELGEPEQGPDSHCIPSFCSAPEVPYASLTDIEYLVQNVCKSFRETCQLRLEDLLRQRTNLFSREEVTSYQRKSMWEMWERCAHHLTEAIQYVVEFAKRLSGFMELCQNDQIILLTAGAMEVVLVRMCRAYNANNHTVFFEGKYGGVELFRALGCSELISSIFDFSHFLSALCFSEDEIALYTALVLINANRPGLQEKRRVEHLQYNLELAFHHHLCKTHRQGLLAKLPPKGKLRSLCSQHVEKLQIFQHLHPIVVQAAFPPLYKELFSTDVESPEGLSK
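Stable Schneider cell line, Gal4 DNA-binding domain fused to ROR gamma, UAS-luciferase. Cmpd 1 hr RT → CuSO4 700 uM final → 20 hr RT → luciferase reagent 10 min → luminescence.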
Active calls of the source: *; ? = inconclusive; . = not tested or not shown; [ ] = dose if it differs, or a comment. A selection: hits, their analogues and other compounds. The true share with any hit is near 19%. The call rests on the fitted dose curve; in most records, active means well fitted curve in the direction sought with a large enough effect; inconclusive means small, poorly fitted or top-dose-only effect, or another doubt; inactive means no such curve, though single readings can be large; an effect the other way counts as inactive or inconclusive. On the % scale 0 is the no-effect control and ±100 the full control effect; potency means the concentration at half of the fitted maximal effect.

SMILES	DT40 TDP1 CPT	VP16 counter	TDP1 inh	TDP1 cell noCPT	RORg inh
CCOc1cc(/C=C/c2nc3ccccc3s2)ccc1OCC(=O)N1CCOCC1	-83%	-27%	-1%	21µM*	26%
Cc1cc(=O)c(C(=O)OC(C)C(=O)NC(N)=O)nn1-c1ccc(Cl)cc1 (stereo not given)	4%	-5%	5%	4%	0%
Cc1ccccc1Cn1cnc2ccccc21	18µM*	?	2%	21µM*	?
CCN(CC)S(=O)(=O)c1ccc(S(=O)(=O)N2CCCC(C(=O)NC3CC3)C2)cc1 (stereo not given)	1.3µM*	?	.	5.8µM*	?
C/C(=N\NC(=O)c1cc2ccccc2cc1O)c1ccccn1	1.2µM*	0.13µM*	-4%	1.3µM*	0.2µM*
COc1ccc(-n2c(=S)[nH]c3cc(C(=O)Nc4ccc(C)c(F)c4)ccc3c2=O)c(OC)c1	?	13µM*	4%	?	5µM*
CCOC(=O)c1oc2cccc(OCC(O)CNC(C)C)c2c1C (stereo not given)	21µM*	16µM*	-2%	?	-38%
O=C(NNC(=O)c1ccccc1Br)c1ccc(SCC2CCCO2)c([N+](=O)[O-])c1 (stereo not given)	0%	0%	5%	-12%	-10%
O=C(Nc1cc(Cl)ccc1N1CCOCC1)c1cnccn1	-7%	-5%	-2%	-23%	2%
Cc1oc(-c2ccc(Cl)cc2)nc1CN1CCC(C(=O)NCc2cccs2)CC1	?	4%	2%	?	0%
O=C1CCCN1c1ccc(S(=O)(=O)NCCc2ccc(Cl)cc2)cc1	?	-10%	0%	?	-20%
CC(C)CC(CC(C)C)=NNC(=O)c1ccc2c(c1)OCO2	2%	5%	8%	-5%	13µM*
Cc1cc(C)n(-c2nnc(NC(C)(C)C)nn2)n1	5%	-4%	3%	-13%	-7%
O=C1CCc2cc(S(=O)(=O)N3CCN(Cc4ccc5c(c4)OCO5)CC3)ccc2N1	-15%	-9%	-1%	-21%	36%
Cc1noc(C)c1COC(=O)C1CC(O)CN1S(=O)(=O)c1ccc(Cl)cc1 (stereo not given)	-13%	4%	1%	4%	-3%
O=C(C1CCCN(S(=O)(=O)c2ccccc2)C1)N1CCCCC1 (stereo not given)	-22%	-9%	3%[56.1 µM]	-7%	-4%
O=C(COCc1cc(-c2cccs2)on1)N1CCN(c2ccc(F)cc2)CC1	18µM*	.	0%	15µM*	.
CN(C)CCNC(=O)COc1cccc(Cl)c1	5%	-4%	7%	-3%	15%
O=S(=O)(Nc1ccc(-c2ccc(NS(=O)(=O)c3ccccc3)cc2)cc1)c1ccccc1	?	.	.	23µM*	.
Cc1cc(NN)nc(NS(=O)(=O)c2ccccc2Cl)n1	12%	7%	0%	-5%	-43%
Cc1ccc(C)c(C(=O)CSc2nnnn2-c2cccnc2)c1	-10%	13%	1%	16µM*	0%
Cc1ccc(Cn2cnc3ccccc32)cc1C	13µM*	?	3%	16µM*	10µM*
COc1ccccc1-c1n[nH]c(=S)n1Cc1ccccc1	-10%	?	.	-10%	?
Cc1coc(NC(=O)CSc2nc(-c3ccc(Cl)cc3)cc(C(F)(F)F)c2C#N)n1	21µM*	2%	-4%	?	1%
COc1ccc(OC)c(NC(=O)C(NS(=O)(=O)c2ccc3c(c2)CCCC(=O)N3)C(C)C)c1 (stereo not given)	3%	.	5%	-28%	.
SMILES	DT40 TDP1 CPT	VP16 counter	TDP1 inh	TDP1 cell noCPT	RORg inh
O=C(NCc1cccs1)c1ccc(Cn2c(SCc3cccc(F)c3)nc3cccnc32)cc1	26µM*	.	5%	18µM*	.
CC(=O)/C(=C/c1ccc(N(C)C)cc1)C(=O)c1ccccc1	?	-4%	8%	?	17%
O=c1[nH]c(SCc2nc3ccccc3n2Cc2ccccc2)nc2ccccc12	-26%	?	-8%	-21%	4.5µM*
c1ccc(CN2CCC(Nc3ncnc4sccc34)CC2)cc1	10%	?	1%	2%	?
c1ccc(-c2cc3nc(NCc4cccs4)ccn3n2)cc1	-105%	.	.	?	.
COc1cc(/C=C2\SC(=S)N(CCC(=O)Nc3ccc(O)cc3)C2=O)cc(OC)c1OC	?	8%	.	16µM*	?
CC(=O)O[C@@H]1C[C@H](c2ccccc2)OC(=O)CCCCC1=O	-16%	.	.	-22%	.
CN(C)C(=O)CN1C(=O)C2CCCCN2C(=O)c2ccccc21 (stereo not given)	-10%	-2%	-4%	-6%	-7%
Cc1[nH]c(C(=O)O)c(C)c1C(=O)OC(C)C	-17%	-15%	7%	-15%	-1%
Cc1c(C(=O)O)oc2c1-c1nn(Cc3ccc(Cl)cc3)cc1CC2	12%	.	3%	-9%	.
COc1ccc(N2CCN(C(=O)Nc3cccc(C(F)(F)F)c3)CC2)cc1	?	3%	1%	18µM*	2%
Cc1cc(C)nc(N(C#N)CCOc2ccccc2)n1	?	-9%	2%	?	?
COc1ccc(-c2n[nH]c(=S)n2Cc2ccccc2)cc1OC	8%	?	4%	6%	11µM*
COCCNC(=O)[C@H](C)[C@@H]1C[C@@]1(C)[C@@H](NC(=O)OCc1ccccc1)c1ccccc1	.	3%	7%	.	14%
CN1CC(c2ccc(Cl)c(Cl)c2)[C@@]2(COc3ccccc3C2=O)[C@@]12C(=O)Nc1ccccc12 (stereo not given in full)	18µM*	-10%	2%	?	-29%
CSc1ccccc1NC(=O)Nc1cccc(Cl)c1	16µM*	0%	7%	?	0%
O=C1CCCN1CCCNS(=O)(=O)c1ccc(Cl)c(C(=O)N2CCOCC2)c1	0%	0%	5%	-8%	-1%
COc1cccc(-n2nnc3c(=O)n(CC(=O)N4CCCCC4)cnc32)c1	-21%	5%	2%	-8%	-2%
CN(C)c1ccc(C=NNC(=S)Nc2ccc(F)cc2)cc1	3.7µM*	.	.	4.6µM*	.
CCOC(=O)c1cc2c(ccn2C)n1CC(=O)N1CCC(Cc2ccccc2)CC1	23µM*	0%	12%	18µM*	0%
C/C(=N/NS(=O)(=O)c1ccc(Cl)cc1)c1ccncc1	?	-1%	5%[56.1 µM]	11%	5%
CC(C)(C)OC(=O)NCc1ccc(CNC(=O)c2[nH]cnc2C(=O)NCC(=O)OCc2ccccc2)cc1	?	22µM*	.	?	-42%
CC(C)c1cc(C(=O)N2CCCC(CCC(=O)N3CCN(c4ccccn4)CC3)C2)no1 (stereo not given)	23µM*	-5%	.	23µM*	1%
